CHO-K1 Ca antag: M1 antagonist counterscreen hit in parental CHO-K1 cells | inhibition, % at 3 µM | 360,000 tested, 0.6% active | ATP-induced calcium, Fluo-8 fluorescence;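 active means inhibition above a per-plate cutoff, the plate's mean sample inhibition plus 3 SD, cut at about 24% in these data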;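 further: 0% = DMSO plus EC80 ATP and 100% = DMSO alone without ATP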
M1 ag parental: counter-screen for M1 agonists: effect in parental CHO-K1 cells; 360,000 tested, 0.48% active; AID 602248, 2012; activation, % at 3 µM; Fluo-8 calcium fluorescence; scaled to maximal ATP response, vehicle zero; in the data active means activation above about 15%;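 further: untransfected CHO-K1 host cells lacking M1 receptor as counterscreen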
CHRM1 PAM: human M1 muscarinic receptor positive allosteric modulators, primary screen, CHO-K1 cells, Fluo-8 calcium fluorescence, 1536-well; 360,000 tested, 0.088% active; AID 588819, 2011; Muscarinic acetylcholine receptor M1 (Homo sapiens), P11229; CHO-K1 hM1, ACh EC20; 0% = ACh EC20, 100% = maximal ACh; activation, % at 3 µM; in the data active means activation above about 19%, passing the limit was not always enough
Target sequence (P11229 whole entry, looked up): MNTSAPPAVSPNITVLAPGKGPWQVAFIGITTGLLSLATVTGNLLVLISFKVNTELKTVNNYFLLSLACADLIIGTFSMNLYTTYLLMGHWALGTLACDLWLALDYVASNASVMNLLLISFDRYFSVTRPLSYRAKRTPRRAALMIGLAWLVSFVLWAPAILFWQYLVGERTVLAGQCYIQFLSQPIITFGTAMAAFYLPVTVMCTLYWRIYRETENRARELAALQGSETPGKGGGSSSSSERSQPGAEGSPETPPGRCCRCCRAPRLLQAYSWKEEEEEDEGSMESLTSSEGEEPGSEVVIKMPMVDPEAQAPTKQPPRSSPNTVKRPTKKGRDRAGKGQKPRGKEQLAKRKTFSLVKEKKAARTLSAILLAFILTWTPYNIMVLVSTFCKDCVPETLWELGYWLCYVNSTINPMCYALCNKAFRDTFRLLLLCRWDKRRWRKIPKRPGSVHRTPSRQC
CHRM1 antagonist: human M1 muscarinic receptor antagonists, primary screen, CHO-K1 cells, Fluo-8 calcium fluorescence, 1536-well. Muscarinic acetylcholine receptor M1 (Homo sapiens), P11229. CHO-K1 hM1, ACh EC80 antagonist. inhibition, % at 3 µM. 360,000 tested, 1.3% active. AID 588852, 2011;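 active means percent inhibition above its own plate's cutoff, namely the mean of that plate's compound wells plus 3 SD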;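 further: peak over basal fluorescence ratio during 140 s after agonist addition; 0% = ACh EC80 plus DMSO and 100% = DMSO alone without agonist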
M1 PAM parental: nonselective calcium activators in parental CHO-K1 cells, primary screen, counter-screen for M1 PAM project, cell-based, Fluo-8 calcium fluorescence, full deck, 1536-well | AID 602247, 2012 | ATP EC20; 0% at ATP EC20, 100% at ATP max | 360,000 tested, 0.02% active | activation, % at 3 µM;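 active means activation above the run cutoff, the mean activation of all test compounds plus 3 SD, cut at about 40% in these data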;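 further: peak over basal fluorescence ratio in a 140 s read after ATP addition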
M1 ag: human M1 muscarinic receptor agonists, primary screen, Fluo-8 calcium fluorescence, CHO-K1 cells, HTS | Muscarinic acetylcholine receptor M1 (Homo sapiens), P11229 | CHO-K1 hM1, agonist mode; 0% DMSO, 100% acetylcholine EC100 | activation, % at 3 µM | 360,000 tested, 0.33% active;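 active means activation above the run's mean compound activation plus 3 SD, cut at about 16% in these data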;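 further: peak over basal fluorescence ratio within a 140 s kinetic read after compound addition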
Starred values were filed as active, the others as inactive. An excerpt weighted towards active compounds, which were near 2.3% of everything screened.

SMILES | CHO-K1 Ca antag | M1 ag parental | CHRM1 PAM | CHRM1 antagonist | M1 PAM parental | M1 ag
O=[N+]([O-])c1ccccc1Nc1nc(-c2cccnc2)cs1 | -7 | 2 | 3 | -12 | 10 | -6
Cc1ccsc1C(=O)N1CCCCCC1(C)C(=O)NCC(C)C (stereo not given) | -10 | 1 | 5 | -18 | 9 | -1
COc1ccc(C(=O)NC(=S)NNC(=O)c2ccc(C)cc2)cc1 | 14 | 82* | -21 | 31 | -25 | 87*
O=C(Nc1ccccc1Cl)c1cc(C2CCCCN2C(=O)c2ccccc2)on1 (stereo not given) | -10 | 1 | 6 | -19 | 16 | -7
COc1cn(-c2ccccc2)nc1C(=O)NCc1ccccc1 | -16 | -1 | 33* | -27 | 5 | 2
COc1cc(C)ccc1S(=O)(=O)NC(=O)C1(C)CCN1C(=O)c1ccc(C2CCCCC2)cc1 (stereo not given) | 27* | 0 | 13 | -23 | -14 | -5
C/C(=N\NC(=O)c1ccccc1)C1C2C=CC(C2)C1(C)C (stereo not given) | -3 | 1 | 2 | -2 | 11 | -2
CCN(CC)CC(=O)N1N=C(c2cccs2)CC1c1ccco1 (stereo not given) | 0 | 0 | -21 | 51* | -6 | -5
COc1cc(C)ccc1OCc1cc(C(=O)NC(c2ccccn2)C(F)(F)F)no1 (stereo not given) | 35* | 0 | 8 | -10 | -12 | -1
O=C(CCNC(=O)c1ccc(Cl)cc1)Nc1cccc(S(=O)(=O)N2CCCCC2)c1 | -22 | 2 | 6 | -9 | 21 | -7
Brc1ccc2c(c1)OCCOCCOc1cc(Br)ccc1OCCOCCOCCO2 | -10 | 11 | -21 | 39* | 12 | -3
CN(c1ccccc1)S(=O)(=O)c1cccc(C(=O)OCC(=O)NCc2ccccc2)c1 | 0 | 8 | -5 | -1 | -9 | -2
N=C(N)SCc1ncccc1O | -19 | 0 | 4 | -14 | 20 | 12
COc1ccc(C(CCNCc2ccc(N(C)C)cc2)C(C)C)cc1 (stereo not given) | 28* | 7 | -16 | 39* | -28 | -1
Cc1ccccc1C(=O)N1CCN(c2ccc(NC(=S)NC(=O)c3ccco3)cc2)CC1 | 6 | 15* | -9 | 15 | 2 | 12
Cc1nnc2ccc(-c3cccc(NS(=O)(=O)c4ccccc4[N+](=O)[O-])c3)nn12 | -16 | 1 | -24 | 32* | 12 | -7
CC(=O)c1cccc(NS(=O)(=O)c2cc3c(cc2C)N(C(C)=O)CCO3)c1 | -10 | 0 | 4 | -9 | 2 | -2
COCCn1c(SCC(=O)NNC(=O)Cc2ccccc2)nc2ccccc2c1=O | 25* | 0 | 9 | -6 | -7 | -3
COc1cccc(CN(C)C(=O)c2cc(COc3ccc4ncccc4c3)on2)c1 | 44* | 19* | -19 | 50* | -11 | -2
COc1ccc(N2CCN(C(=O)c3cc(C)oc3C)CC2)cc1 | 12 | 1 | 2 | -1 | -9 | 0
O=C(CCNC(=O)c1ccc(Cl)cc1)Nc1ccncc1 | 1 | 2 | 4 | -5 | -1 | 1
CC1(C(=O)NS(=O)(=O)c2cccc(Cl)c2)CCN1C(=O)Cc1ccc(Cl)cc1Cl (stereo not given) | -5 | 0 | 5 | -5 | 0 | -3
Cc1ccccc1C1=NC(C(F)(F)F)(C(F)(F)F)c2c(n(C)c(=O)n(C)c2=O)N1 | 8 | 1 | -1 | 0 | -2 | -4
O=C(Nc1ccncc1)C1CCC(CNS(=O)(=O)c2cccc3nsnc23)CC1 (stereo not given) | -12 | 5 | -6 | -10 | 5 | -5
Cc1nn(C)c2c1NC(=O)CS2 | 4 | 0 | 4 | 0 | -7 | -1
SMILES | CHO-K1 Ca antag | M1 ag parental | CHRM1 PAM | CHRM1 antagonist | M1 PAM parental | M1 ag
O=C(CCCn1c(=O)c2sccc2n(CC(=O)OCc2ccccc2)c1=O)NCc1ccco1 | -6 | 5 | -9 | 28* | 22 | -2
CCC1CCCCN1CCNS(=O)(=O)c1ccc2c(c1)oc(=O)n2C (stereo not given) | 5 | 0 | -27 | 50* | 4 | -13
Cn1c(SCC(=O)Nc2ccc3nc(SCC(=O)N4CCCC4)sc3c2)nnc1-c1ccc(N)cc1 | 31* | -1 | -7 | 12 | -7 | -6
CN(CC(=O)Nc1c(Cl)cccc1Cl)C(=O)c1cc(-c2cccs2)nn1-c1ccccc1 | 4 | 1 | -8 | 13 | -6 | -6
O=C(C[N+]1(CC#Cc2ccccc2)CCCCC1)c1ccc(Cl)cc1 | -15 | 0 | -38 | 52* | 8 | -16
CCCCOc1ccc(C(O)C(CN2CCCCC2)c2ccccc2)cc1 (stereo not given) | 13 | 0 | -31 | 35* | 1 | -14
CSc1ccccc1OCc1cc(C(=O)NCCN2CCCc3ccccc32)no1 | -11 | 1 | -1 | -5 | 18 | -5
CCOC(=O)N1CCC(NC(=O)c2cccc3c2C(=O)N(CCOC)C3)CC1 | -1 | 0 | -10 | 9 | -1 | -4
CC(C)CNC(=O)C1(C)CCCN1Cc1ccc(S(C)(=O)=O)cc1 (stereo not given) | -5 | 0 | 6 | -13 | 17 | -4
Cc1ccccc1C(=O)Nc1ccc(-c2nc3ccc(C(=O)c4ccccc4)cc3[nH]2)cc1 | 34* | 2 | -9 | 28* | -8 | -3
O=c1[nH]c2cc(Cl)c(Cl)cc2o1 | -5 | 4 | 7 | -15 | 5 | 5
O=C(c1cc(S(=O)(=O)N2CCC3(CC2)OCCO3)ccc1F)N1CCCCC1 | -16 | 2 | 4 | -1 | 14 | -4
Cc1nc(SCC(=O)NC2CCS(=O)(=O)C2)c2c3c(sc2n1)CCC3 (stereo not given) | -10 | 1 | 8 | -12 | 9 | -3
Cc1sc2ncnc(N3CCCCC3)c2c1C | -37 | 2 | 6 | -7 | -6 | -1
Cc1cc(Cl)ccc1C(O)c1ncc(-c2cccc3ccccc23)[nH]1 (stereo not given) | 4 | 0 | 14 | -11 | -2 | 2
CC(=O)c1cn(CCOc2ccccc2C)c2ccccc12 | 6 | 13 | -12 | 33* | 18 | 1
O=C(CN1CCN(Cc2ccc(F)cc2)CC1)NCc1ccccc1 | 5 | 0 | 12 | -13 | -9 | -8
Cc1sc2ncnc(NCCCO)c2c1C | 7 | 0 | -7 | 14 | -8 | 0
O=C(Nc1ccccc1C(=O)Nc1nnc(C(F)(F)F)s1)c1ccccc1 | 26* | 9 | -12 | 18 | -10 | 8

Assay outcomes from PubChem BioAssay.
